Measured values from PubChem BioAssay (NCI).
This is part of a sample that, as a whole, favours compounds with a hit. Of some 83,000 tested, about 20% had one in any assay.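 Results are percent growth after 48 hours of single-concentration exposure. 100 means growth as in untreated cells, lower positive values show inhibition; negative values down to -100 show cell death.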 Active and inactive are the calls of the source.

test system: OVCAR-8 ovarian; assay: NCI-60 one-dose screen, 48 h (100 = growth as untreated, 0 = no growth, -100 = all killed); details: 10 µM unless noted
Experimental: Growth inhibition of the OVCAR-8 human tumor cell line is measured as a screen for anti-cancer activity. Cells are grown in 96 well plates and exposed to the test compound for 48 hours. Compounds are tested at a single concentration, which is 10^-5 M for most compounds. The reported endpoint is percent growth (GI% or GIPRCNT), where numbers from 0 - 100% represent growth inhibition, and numbers from -100% - 0 represent cell death. For example, a value of 40 represents 60% growth inhibition. A value of 0 means no net growth occurred over the course of the experiment. A value of -40 indicates 40% of cells at the beginning of the experiment died by the end of the experiment. A value of -100 means all cells are dead at the end of the experiment.
NCI-60 Human Tumor Cell Lines Screen was performed using the standard one-dose NCI protocol, which is described in more detail at https://dtp.cancer.gov/discovery_development/nci-60/default.htm.
Compounds with GIPRCNT values below 10 were considered active. Activity score was based on GIPRCNT using the following formula: […]
Score is 0 for GIPRCNT values of 100 or above, 50 for GIPRCNT values of 0, and 100 for GIPRCNT values of -100.

Structure (SMILES) | growth
Cc1ccc(NC(=S)/N=c2/n(-c3ccccc3)nc3n2CCN3C2=NCCN2)cc1 | 105% (inactive)
CCOC(=O)C(c1ccccc1)N1C(=O)c2ccccc2C1=O (stereo not given) | 99.7% (inactive)
CCCCN(CC)CC(CC)Nc1cc(OC)cc2cccnc12 (stereo not given) | 103% (inactive)
CC1Cc2c(Cl)ncnc2N(C)c2ccc(Cl)cc21 (stereo not given) | 8.59% (active)
O=C1CC(C(F)(F)F)Cc2nc3ccc(Br)cc3cc21 (stereo not given) | 95.7% (inactive)
CCCCCCCCCCCCCCNC(=O)Nc1ccc(Cl)c(Cl)c1 | 30.5% (inactive)
COc1ccccc1S(=O)Nc1ccccc1 (stereo not given) | 94.2% (inactive)
O=S(=O)(NCc1ccccc1)c1ncnc2nc[nH]c12 | 87.2% (inactive)
c1cc2ccc1CNCCN1CCNCc3ccc(cc3)Oc3ccc(cc3)CNCCN(CCNCc3ccc(cc3)O2)CCNCc2ccc(cc2)Oc2ccc(cc2)CNCC1 | -7.54% (active)
CCc1ccc(NC(=O)N[C@@H](Cc2cc(F)cc(F)c2)C(=O)N[C@@H]2C(=O)N3C[C@H](O)C[C@H]3C(=O)N3CCOC[C@H]3C(=O)N[C@@H](C)C(=O)N3C[C@H](C)C[C@H]3C(=O)O[C@H]2C)cc1 | 62.3% (inactive)
COc1ccc(-c2cc(-c3ccccc3)nc(NCCNc3ccnc4cc(Cl)ccc34)n2)cc1 | -60.2% (active)
O=C(N=c1n(-c2ccccc2)nc2n1CCN2C1=NCCN1)c1ccc(Cl)cc1 | 98.7% (inactive)
O=C(Nc1cccc(C2=NCCN2)c1)c1cccc(C(=O)Nc2cccc(C3=NCCN3)c2)c1 | 101% (inactive)
CC(C)=CC/C=C(/C)[C@H]1CC[C@]2(C)[C@@H]1CC[C@@H]1[C@@]3(C)CCC(=O)NC(C)(C)[C@@H]3CC[C@]12C | 0.344% [100 µM] (active)
Cn1cc(-c2noc(C(=O)c3cn(C)c4ncccc34)n2)c2ccccc21 | 102% (inactive)
COc1ccc(C2=C(c3cn(C)c4ccccc34)C(=O)OC2)cc1OC | 47.8% (inactive)
CCOC(=O)C(=Cc1ccccc1[N+](=O)[O-])C(=O)OCC | 12.2% (inactive)
O=C(Nc1cccc(F)c1)c1cc(=O)[nH]c2cc(Br)ccc12 | 71.8% (inactive)
CCCCCC1CCCCN1C(=O)OCCCC (stereo not given) | 106% (inactive)
CCN(CC)c1ccc2cc(C(Nc3ccc(Br)c(C(F)(F)F)c3)c3nnnn3C(C)(C)C)c(=O)oc2c1 (stereo not given) | 91.5% (inactive)

Structure (SMILES) | growth
CCCC[C@@H](C=O)NC(=O)[C@H](CC(C)C)NC(=O)[C@H](CC(C)C)NC(=O)OCc1ccccc1 | 18.8% (inactive)
CCN=C1C=CC(=C(c2ccc(N(CC)CC)cc2)c2ccc(N(CC)CC)cc2)c2ccccc21 | -52.7% (active)
CC(C)[N+](C)(C)CC(O)COc1cccc2ccccc12 (stereo not given) | 98.4% (inactive)
O=C(N/N=C1\c2ccccc2-c2cccc(C(=O)O)c21)c1ccc(O)cc1 | 97.4% (inactive)
O=C(Nc1cc(F)cc2cccnc12)c1cnc(N2CCNCC2)cn1 | 72.4% (inactive)
COc1ccc(/C=C(/C(=O)c2ccc(Cl)cc2)C(=O)C(F)(F)F)cc1 | 102% (inactive)
CCCCCCCCCCCCCCCCCCNC(=S)N/N=C/c1ccc(OC)c(OC)c1 | 101% (inactive)
COc1ccc(N(c2nc(-c3ccc([N+](=O)[O-])cc3)cs2)C(C)C)cc1 | 89.6% (inactive)
COc1cc(C)cc2oc3oc(=N)c(C(=O)c4ccccc4)cc3c(=O)c12 | 105% (inactive)
CCCCCn1c(C)cc(/C=C\c2ccc3cc(C)ccc3[n+]2C)c1C | -69.5% (active)
Oc1ccc(N=Nc2nccs2)c(O)c1 | 36.4% (inactive)
CCOc1cccc2c(NC(C)CCCN(CC)CC)c(C)cnc12 (stereo not given) | 103% (inactive)
c1ccc(-c2nc(N3CCCNCC3)c3nc(-c4ccccc4)oc3n2)cc1 | 59.5% (inactive)
CCCCNC(=O)NS(=O)(=O)Cc1ccccc1 | 100% (inactive)
COc1ccc(-c2cc(-c3ccc(OC)c(OC)c3)nc(SCCCCCC(=O)NO)n2)cc1 | 37.7% (inactive)
CCCCN(CCCC)CC(O)c1ccc(OCc2ccccc2)c2ccccc12 (stereo not given) | 89.6% (inactive)
CCCc1cc2cc(-n3nc(C)c4c3CC(C)(C)CC4=O)cc(NC3CCSCC3)c2c(=O)[nH]1 | 79% (inactive)
COCCCNc1nc(NC(=O)c2cc(OC)cc(OC)c2)cc(-c2cccnc2)n1 | 79.3% (inactive)
CC[C@]12C=CCN3CC[C@@]4(c5ccc(OC)cc5N(C)[C@H]4[C@@](O)(C(=O)OC)[C@@H]1OC(=O)CCC(=O)N[C@H](Cc1c[nH]c4ccccc14)C(=O)OC)[C@@H]32 | 0.282% [100 µM] (active)
O=C(Nc1cccc2ccccc12)c1cc2ccccc2cc1O | 12.2% (inactive)
